# Reference: PubChem BioAssay (EPA / NIEHS)
# Results filed as inconclusive are left out. Calls of active or inactive are those of the source. How the source made its calls: active means hit-call score of the fitted dose curve at least 0.9, where 1 is the maximum; inconclusive means response in the unintended direction; inactive means score below 0.9.
# Molecular target: Estrogen receptor (Homo sapiens) (UniProt P03372)
# Experiment: CCTE_Deisenroth_AIME_384WELL_LUC_Active: CCTE's 384-well Estrogen Receptor Transactivation Assay with AIME metabolic competence (ERTA luciferase; metabolism positive), Deisenroth Lab (AID 2284030)
# Method: CCTE_Deisenroth_AIME_384WELL (AIME metabolism assay) is a cell-based, single-readout assay that uses VM7Luc4E2, a human mammary gland/breast cell line, with measurements taken at 24 hour after chemical dosing in a 384-well plate.CCTE_Deisenroth_AIME_384WELL_LUC_Active is one of four assay components measured or calculated from the CCTE_Deisenroth_AIME_384WELL assay. It is designed to make measurements of luciferase induction, a form of inducible reporter, as detected with bioluminescence signals by luciferase-coupled ATP quantitation technology.CCTE_Deisenroth_AIME_384WELL_LUC_Active is a component of the CCTE_Deisenroth_AIME_384WELL assay that measures the effect of retroftting the VM7Luc ERTA assay with the Alginate Immobolization of Metabolic Enzymes (AIME) metabolism method. AIME is optimized to impart phase I hepatic metabolism using phenobarbital/beta-naphthoflavone induced hepatic S9 from male Sprague Dawley rats. Parent chemicals are incubated for 2 hours in the AIME assay prior to transfer to the VM7Luc ERTA assay plate. […] This endpoint evaluates reporter induction in metabolism positive mode. Using a type of inducible reporter in VM7Luc cells, gain-of-signal activity can be used to understand changes in the reporter gene as they relate to xenobiotic metabolism and the gene ESR1. This assay endpoint, CCTE_Deisenroth_AIME_384WELL_LUC_Active, was analyzed in the positive analysis fitting direction relative to 17beta-estradiol as the positive control in the ERTA assay. To generalize the intended target to other relatable targets, this assay endpoint is annotated to the nuclear receptor intended target family, where the subfamily is steroidal.
# The AIME procedure consists of a preparative "pre-stamping" step using a barium chloride/poly-L-lysine (PLL) solution followed by "stamping" the lid in alginate-hepatic S9 (metabolism positive) or alginate-water (metabolism negative) to form microspheres. Once stamping is completed, the AIME lids are placed in duplicate microplates (metabolism positive or negative) containing chemical solutions and incubated for two hours to facilitate metabolic reactions. The conditioned medium, containing parent chemical or metabolites, is then transferred to the cell-based VM7Luc Estrogen Receptor Transactivation Assay (ERTA) for 24 hours. A typical experimental design tests a 10-point concentration series (0.002 - 200 uM) for 8 compounds (96-well format)1 or 32 compounds (384-well format)2 in single technical replicate. AIME assay controls include trans-stilbene (bioactivated control) and ethylparaben (bioinactivated control). ERTA assay plate controls include 17-beta estradiol (positive control) and DMSO (solvent control). Experiments typically comprise a minimum of four experimental replicates (n=4).
# Chain of Estrogen receptor (Homo sapiens) (P03372 whole entry, looked up): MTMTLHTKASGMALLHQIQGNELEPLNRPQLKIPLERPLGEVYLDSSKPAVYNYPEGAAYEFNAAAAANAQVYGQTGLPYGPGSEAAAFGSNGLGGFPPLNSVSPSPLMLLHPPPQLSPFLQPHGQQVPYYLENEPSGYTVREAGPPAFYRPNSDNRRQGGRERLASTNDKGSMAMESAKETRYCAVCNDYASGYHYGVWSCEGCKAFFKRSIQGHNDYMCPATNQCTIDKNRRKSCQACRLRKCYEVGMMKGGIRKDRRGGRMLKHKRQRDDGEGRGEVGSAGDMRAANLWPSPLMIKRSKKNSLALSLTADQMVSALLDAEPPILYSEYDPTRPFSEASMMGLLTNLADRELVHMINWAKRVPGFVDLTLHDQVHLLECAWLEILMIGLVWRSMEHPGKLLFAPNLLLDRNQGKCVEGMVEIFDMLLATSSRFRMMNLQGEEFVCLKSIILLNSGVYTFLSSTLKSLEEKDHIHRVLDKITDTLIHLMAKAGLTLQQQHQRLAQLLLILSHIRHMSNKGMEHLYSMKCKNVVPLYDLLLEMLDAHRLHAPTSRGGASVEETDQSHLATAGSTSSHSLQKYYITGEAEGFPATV
Structure (SMILES),outcome,AC50
CCCCC/C=C\CCC=O,inactive,
NC(CO)(CO)CO,inactive,
O=C(c1ccccc1)C1CCC1,inactive,
O=C1CCCC1,inactive,
CCCCCc1ccc(Cl)cc1,inactive,
O=C(C(Cl)Cl)N1CCOC12CCCCC2,inactive,
CCCCC(CC)CCC(CC(C)C)OS(=O)(=O)O (stereo not drawn),inactive,
O=C1C(N(CO)C(=O)NCO)N(CO)C(=O)N1CO (stereo not drawn),inactive,
OC1CCCC1,inactive,
Cc1ccc(C(C)c2ccc(C)c(C)c2)cc1C,,16 µM (active)
CC=C1CC2C=CC1C2 (stereo not drawn),inactive,
C=C1C2CCC(C2)C1(C)C (stereo not drawn),inactive,
O=C(C=Cc1ccccc1)OCc1ccccc1,inactive,
CC1=NN(c2cc(S(=O)(=O)O)ccc2Cl)C(=O)C1N=Nc1ccccc1 (stereo not drawn),inactive,
C=CC(=O)NC(C)(C)CS(=O)(=O)O,inactive,
CCCCCCCCCCOS(=O)(=O)O,inactive,
O=S1(=O)OC(c2ccc(O)cc2)(c2ccc(O)cc2)c2ccccc21,inactive,
CCOC(=O)CC,inactive,
CO[Si](OC)(OC)c1ccccc1,inactive,
CCN(CCC#N)c1ccc(N=Nc2c(Cl)cc([N+](=O)[O-])cc2Cl)cc1,inactive,
CC(=O)OC(C)C,inactive,
O=S(=O)(O)c1ccccc1C=Cc1ccc(-c2ccc(C=Cc3ccccc3S(=O)(=O)O)cc2)cc1,inactive,
O=c1cc(-c2ccccc2)oc2ccccc12,,45.6 µM (active)
